Assay results as given in PubChem BioAssay AID449762 (Southern Research Specialized Biocontainment Screening …, 2010).
Among all 330,000 compounds or so, about 1,900 (0.58%) were called active. Roughly 4% stayed inconclusive and do not appear here. Rule as the data show it: inconclusive = inhibition above about 70% without an active follow-up result; inactive = below that. These entries were drawn from the full list. Potency and affinity values are given separately.

Assay: M. tuberculosis growth inhibition, HTS (AID 449762);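 also: bacterial growth assessed after seven days of incubation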
Settings: M. tuberculosis H37Rv growth inhibition, 7H9 media; at 25 µM; hits give high values

Q: For `CC(C)(C)c1ccc(-c2nnc(SCC(=O)NC3CCS(=O)(=O)C3)n2N)cc1` (configuration not stated), which inhibition is on record?
A: 1.59% (inactive)

Q: For `COc1cc(CC(=O)OCC(=O)Nc2ccc3c(c2)OCO3)cc(OC)c1OC`, which inhibition is on record?
A: 0.09% (inactive)

Q: With `COc1ccc(C2=NOC(Cn3nc(C(=O)O)cc3-c3ccccc3)C2)cc1` (configuration not stated) as the molecule, how does the inhibition read?
A: -10.9% (inactive)

Q: With `O=C(Cn1ccc2ccccc2c1=O)NCCC(=O)N1CCN(c2ccccc2)CC1` as the molecule, how does the inhibition read?
A: 2.9% (inactive)

Q: With `O=C(CSc1nc(=O)n(CCCN2CCOCC2)c2c1CCCC2)Nc1ccc(F)cc1` as the molecule, how does the inhibition read?
A: -5.62% (inactive)

Q: For `Cc1cccc(C)c1NC(=O)N1CCCCCCC1`, which inhibition is on record?
A: -5.98% (inactive)

Q: For `C#CCOCCOCCOCCNc1nc(N2CCN(C(=O)CCCCCCCCCCNC(=O)[C@H](CCCCN)n3cc(CCO)nn3)CC2)nc(N2CCN(C(=O)CCCCCCCCCCNC(=O)[C@H](CCCCN)n3cc(CCCC(=O)O)nn3)CC2)n1`, which inhibition is on record?
A: 24.8% (inactive)

Q: With `C#CCOCCOCCOCCNc1nc(N2CCN(C(=O)CCCCCCCCCCNC(=O)[C@H](CCCCN)n3cc(CCCC(=O)O)nn3)CC2)nc(N2CCN(C(=O)CCCCCCCCCCNC(=O)[C@H](CCCCN)n3cc(CCCC(=O)O)nn3)CC2)n1` as the molecule, how does the inhibition read?
A: -1.93% (inactive)

Q: With `CC(C)CNC(=O)COC(=O)C1c2ccccc2Oc2ccccc21` as the molecule, how does the inhibition read?
A: 9.4% (inactive)

Q: Which inhibition does the source give for `N#CCC(=O)Nc1ccc(C(=O)OCC(=O)c2ccc3c(c2)OCCO3)cc1` here?
A: -4.26% (inactive)

Q: For `CCC(C(=O)Nc1ccc(OC)c(Cl)c1)c1ccccc1` (configuration not stated), which inhibition is on record?
A: -3.28% (inactive)

Q: With `O=C(CSc1ccc(-c2cccnc2)nn1)Nc1ccc(Br)cc1` as the molecule, how does the inhibition read?
A: -0.4% (inactive)

Q: With `Cc1nonc1OCCNCCNc1ccc([N+](=O)[O-])cc1Cl` as the molecule, how does the inhibition read?
A: 10.9% (inactive)

Q: Which inhibition does the source give for `COc1ccc(NC(=O)CN2CCN(CC(=O)Nc3ccc4c(c3)OCO4)CC2)cc1` here?
A: -4.59% (inactive)

Q: Which inhibition does the source give for `COc1ccccc1NC(=O)CN1CCN(CC(=O)Nc2ccc(OC)c(OC)c2)CC1` here?
A: -1.32% (inactive)

Q: Which inhibition does the source give for `CCOC(=O)c1c(C=O)c2ccccc2n1Cc1ccccc1F` here?
A: 0.55% (inactive)

Q: With `N#CC1=C(N)Oc2n[nH]c(-c3cccs3)c2C1c1ccccc1C(=O)O` (configuration not stated) as the molecule, how does the inhibition read?
A: -1.81% (inactive)

Q: For `CCN(CC)C(=O)CC(c1ccc(OC)cc1)c1c(O)cc(OC)cc1OC` (configuration not stated), which inhibition is on record?
A: -3.84% (inactive)

Q: Which inhibition does the source give for `CCN(C(=O)COC(=O)c1[nH]c(=O)[nH]c(=O)c1N)c1ccccc1` here?
A: -1.59% (inactive)

Q: Which inhibition does the source give for `C(=N\Nc1nc(Nc2ccccc2)nc(Nc2ccccc2)n1)/c1cccnc1` here?
A: 11.1% (inactive)

Q: Which inhibition does the source give for `C(=N\Nc1nc(Nc2ccccc2)nc(Nc2ccccc2)n1)/c1ccncc1` here?
A: 0.63% (inactive)

Q: With `CC(=O)c1c(O)cc(C)n(-c2ccc(F)cc2)c1=O` as the molecule, how does the inhibition read?
A: -1.89% (inactive)

Q: With `Cc1ccccc1NC(=S)N1CCCC(c2nc3ccccc3[nH]2)C1` (configuration not stated) as the molecule, how does the inhibition read?
A: 0% (inactive)

Q: With `Cc1[nH]n(S(=O)(=O)c2ccccc2)c(=O)c1N=Nc1cccc(Cl)c1` as the molecule, how does the inhibition read?
A: 0.21% (inactive)

Q: With `Cc1[nH][nH]c(=O)c1N=Nc1ccccc1Cl` as the molecule, how does the inhibition read?
A: -0.87% (inactive)

Q: Which inhibition does the source give for `COc1cccc(CNC(=O)Cn2ccc([N+](=O)[O-])n2)c1` here?
A: -0.85% (inactive)

Q: For `CCC(=O)Nc1ccc2c(c1)nc(CCNC(=O)c1ccco1)n2C`, which inhibition is on record?
A: 2.89% (inactive)

Q: With `CS(=O)(=O)c1ccc2nc(NC(=O)c3ccc(NS(=O)(=O)c4ccc(F)c(F)c4)cc3)sc2c1` as the molecule, how does the inhibition read?
A: -0.5% (inactive)

Q: For `CS(=O)(=O)c1ccc2nc(NC(=O)c3cccc(NS(=O)(=O)c4ccc(F)c(F)c4)c3)sc2c1`, which inhibition is on record?
A: 60.6% (inactive)

Q: Which inhibition does the source give for `CCN(CC)S(=O)(=O)c1ccc(N2CCOCC2)c(NS(=O)(=O)c2ccc(C(C)C)cc2)c1` here?
A: -4.72% (inactive)

Q: Which inhibition does the source give for `Cc1ccc([C@@H]2CC=C(C(=O)O)[C@H](c3ccc(F)cc3)N2S(=O)(=O)c2ccccc2C)cc1` here?
A: 0.59% (inactive)

Q: Which inhibition does the source give for `O=C1CCCC(=O)N1c1ccc(F)cc1` here?
A: -3.22% (inactive)

Q: Which inhibition does the source give for `CCCCN1C(=O)c2ccc(C(=O)Nc3cccnc3)cc2C1=O` here?
A: 48.5% (inactive)

Q: Which inhibition does the source give for `CC1=C(/C=C/C(C)=C/C=C/C(C)=C/C(=O)O)C(C)(C)CCC1` here?
A: 26.5% (inactive)

Q: For `CC1=C(/C=C/C(C)=C/C=C/C(C)=C\C(=O)O)C(C)(C)CCC1`, which inhibition is on record?
A: 69.3% (inactive)

Q: With `N#Cc1ccc(C23CC4CC(CC(C4)C2)C3)[nH]c1=O` as the molecule, how does the inhibition read?
A: 12.1% (inactive)

Q: For `O=c1cc(C23CC4CC(CC(C4)C2)C3)[nH][nH]1`, which inhibition is on record?
A: 4.36% (inactive)

Q: With `Cc1cnc(CN(C)C(=O)CC2C(=O)NCCN2CCCc2ccccc2)[nH]1` (configuration not stated) as the molecule, how does the inhibition read?
A: -8.51% (inactive)

Q: For `Cc1nn(C(C)C(=O)NCc2ccccc2F)c(=O)c2nn(-c3ccccc3)c(C)c12` (configuration not stated), which inhibition is on record?
A: 0.01% (inactive)

Q: Which inhibition does the source give for `CCN1C(=O)[C@H]2[C@@H](c3ccc(-c4ccc(Cl)c(Cl)c4)cc3)N[C@@](Cc3ccccc3)(C(=O)OC)[C@H]2C1=O` here?
A: 4.89% (inactive)

Q: For `Cc1ccccc1N1CCN(CC(=O)Nc2nccs2)CC1`, which inhibition is on record?
A: 6.57% (inactive)

Q: For `COc1ccccc1N1CCN(CC(=O)Nc2nccs2)CC1`, which inhibition is on record?
A: 6.27% (inactive)

Q: Which inhibition does the source give for `O=C(CC(=O)NC1CCCCC1)N/N=C/c1ccccc1F` here?
A: 7.41% (inactive)

Q: Which inhibition does the source give for `CCOC(=O)CNC(=O)c1cnc(Nc2ccccc2OC)c2ccccc12` here?
A: 2.72% (inactive)

Q: For `O=C(O)Cc1c(-c2ccccc2Cl)c2cc(Br)ccc2[nH]c1=O`, which inhibition is on record?
A: 0.9% (inactive)

Q: For `O=C(NNc1nc(-c2ccc(F)cc2)cs1)c1ccccc1`, which inhibition is on record?
A: 1.95% (inactive)

Q: With `N#Cc1ccc(-c2csc(NNC(=O)c3ccccc3)n2)cc1` as the molecule, how does the inhibition read?
A: 1.66% (inactive)

Q: For `Cc1cc(C)c(C#N)c(SCCS(=O)(=O)c2ccc(C(C)(C)C)cc2)n1`, which inhibition is on record?
A: 1.43% (inactive)

Q: Which inhibition does the source give for `CCC(=O)CCC(=O)c1ccc2ccccc2c1` here?
A: 9.13% (inactive)

Q: For `O=C1C=C(O)c2c(O)cccc2C1=O`, which inhibition is on record?
A: -6.54% (inactive)

Q: Which inhibition does the source give for `COc1cccc2c1C(=O)C=C(C)C2=O` here?
A: -8.66% (inactive)

Q: Which inhibition does the source give for `CC(=O)NC12CC3CC(C1)CC(C(=O)Nc1c(C)n(C)n(-c4ccccc4)c1=O)(C3)C2` here?
A: -13% (inactive)

Q: With `COc1ccc(NC(=O)CSc2nnnn2-c2ccc(F)cc2)cc1` as the molecule, how does the inhibition read?
A: -7.12% (inactive)

Q: For `C[C@@]12C(=O)N(CCO)CC(=O)N1[C@H](/C=C/c1ccccc1)[C@@H]1C(=O)N(c3ccccc3)C(=O)[C@@H]12`, which inhibition is on record?
A: -1.57% (inactive)

Q: For `CC1(C)CN(c2cccc(C#N)c2)C1=O`, which inhibition is on record?
A: -3.52% (inactive)

Q: For `CC(=O)OCC1(C)CN(c2ccccc2)N(C(=O)c2ccc(F)cc2)C1=O` (configuration not stated), which inhibition is on record?
A: 37.7% (inactive)

Q: Which inhibition does the source give for `COc1cccc(CN(C(=O)c2ccccc2Br)C2CCS(=O)(=O)C2)c1` (configuration not stated) here?
A: -0.47% (inactive)

Q: With `CC1(C)CC(=O)C2=C(C1)NC(Nc1nc3ccccc3o1)=NC21CCCC1` as the molecule, how does the inhibition read?
A: -11% (inactive)

Q: With `CC1(C)CC(=O)C2=C(C1)NC(Nc1nc3ccccc3o1)=NC21CCCCC1` as the molecule, how does the inhibition read?
A: -1.05% (inactive)

Q: With `O=C(CN1C(=O)c2ccccc2S1(=O)=O)NC1CC2CCC1C2` (configuration not stated) as the molecule, how does the inhibition read?
A: -4.11% (inactive)

Q: For `CN1CCN(c2ccc(NC(=O)CN3CCOCC3)cc2F)CC1`, which inhibition is on record?
A: -4.73% (inactive)

Q: Which inhibition does the source give for `C=CCNC(=S)NC(=O)c1csc([N+](=O)[O-])c1` here?
A: 18.2% (inactive)

Q: With `CC(C)CNC(=S)NC(=O)c1ccc([N+](=O)[O-])cc1` as the molecule, how does the inhibition read?
A: 11.6% (inactive)

Q: With `CCn1c(SCC(=O)N/N=C/c2ccccc2OCC(=O)O)nnc1-c1ccc(OC)cc1` as the molecule, how does the inhibition read?
A: 1.34% (inactive)

Q: For `Oc1ccc(CNc2ccc(F)cc2)c2cccnc12`, which inhibition is on record?
A: -1.78% (inactive)

Q: Which inhibition does the source give for `Oc1ccc(CN2CCN(Cc3ccccc3)CC2)c2cccnc12` here?
A: 14.4% (inactive)

Q: With `Cc1ccccc1NCc1ccc(O)c2ncccc12` as the molecule, how does the inhibition read?
A: 2.36% (inactive)

Q: For `OCc1ccc(O)c2ncccc12`, which inhibition is on record?
A: 52.4% (inactive)

Q: For `Oc1ccc(CN2CCCc3ccccc32)c2cccnc12`, which inhibition is on record?
A: -5.25% (inactive)

Q: Which inhibition does the source give for `Cc1cccnc1NCc1ccc(O)c2ncccc12` here?
A: 51.8% (inactive)

Q: For `Oc1ccc(CNc2ccccc2)c2cccnc12`, which inhibition is on record?
A: -3.76% (inactive)

Q: Which inhibition does the source give for `Cc1cccc(NCc2ccc(O)c3ncccc23)c1` here?
A: 14.1% (inactive)

Q: With `COc1ccc(S(=O)(=O)N(Cc2ccc(OC)c(OC)c2)Cc2ccco2)cc1` as the molecule, how does the inhibition read?
A: 12.4% (inactive)

Q: Which inhibition does the source give for `O=C1NNC(=O)C1c1ccccc1` here?
A: 0.86% (inactive)

Q: Which inhibition does the source give for `COc1cccc(C2[C@H](C)C3(CCN2C)OCCO3)c1` (some centres not stated) here?
A: 1.26% (inactive)

Q: With `C=CCN(C(=O)c1csnn1)C(C(=O)NCc1ccccc1)c1ccccc1F` (configuration not stated) as the molecule, how does the inhibition read?
A: 5.11% (inactive)

Q: With `COc1ccc(NC(=S)N2CCC(c3ccccc3)C2)cc1` (configuration not stated) as the molecule, how does the inhibition read?
A: 0.04% (inactive)

Q: For `CCCC(=O)OCC(=O)Nc1ccc([N+](=O)[O-])cc1C#N`, which inhibition is on record?
A: 0.66% (inactive)

Q: Which inhibition does the source give for `O=C1CCc2cc(S(=O)(=O)NCCc3ccccc3)cc3c2N1CC3` here?
A: -3.75% (inactive)

Q: For `CN1CCN(CC(O)COc2ccc(C(=O)O)cc2)CC1` (configuration not stated), which inhibition is on record?
A: 4% (inactive)

Q: With `COc1ccc(C=O)cc1CN1CCCN(Cc2ccccc2F)S1(=O)=O` as the molecule, how does the inhibition read?
A: 9.36% (inactive)

Q: Which inhibition does the source give for `C=CCc1cc(OC)ccc1OCCOCCC(C(=O)OCC)C(=O)OCC` here?
A: -13% (inactive)

Q: For `C=CCc1cc(C)ccc1OCCOCCC(C(=O)OCC)C(=O)OCC`, which inhibition is on record?
A: -7.06% (inactive)

Q: For `Cc1ccc2[nH]c(C(=O)O)c(-c3ccccc3)c2c1`, which inhibition is on record?
A: 6.59% (inactive)

Q: Which inhibition does the source give for `O=C(NN=C1CCCC1)c1[nH]c2ccc(Br)cc2c1-c1ccccc1` here?
A: 62% (inactive)

Q: With `CCOC(=O)Cn1cnc2c(nnn2-c2ccc(C)cc2)c1=O` as the molecule, how does the inhibition read?
A: -14.9% (inactive)

Q: Which inhibition does the source give for `CCC(NC(=O)c1cc(COc2c(F)cccc2F)on1)c1ccncc1` (configuration not stated) here?
A: -2.33% (inactive)

Q: With `CC(CN1C(C)CCCC1C)OC(=O)c1cccc(F)c1` (configuration not stated) as the molecule, how does the inhibition read?
A: 3.14% (inactive)

Q: With `CC(C)C1CC(CCN)(Cc2ccccc2)CCO1` (configuration not stated) as the molecule, how does the inhibition read?
A: 1.79% (inactive)

Q: Which inhibition does the source give for `COc1ccc2cc(C#N)c(N3CCN(C(=O)c4ccccc4C)CC3)nc2c1` here?
A: 11.1% (inactive)

Q: Which inhibition does the source give for `COc1ccc2cc(C#N)c(N3CCOCC3)nc2c1` here?
A: 3.82% (inactive)

Q: With `O=S(=O)(CCN1CCSCC1)c1ccc(Cl)cc1` as the molecule, how does the inhibition read?
A: -12.2% (inactive)
